Results on 34 molecules are retold here after PubChem BioAssay AID2778 (National Center for Advancing Translational Sciences (NCATS), 2010).

Records with an inconclusive call do not appear. Unmarked numbers belong to inactive results. Active and inactive are the calls of the source. Calls follow the shape of the dose curve; as a rule, active = well fitted inhibition curve with a large enough effect; inconclusive = small, poorly fitted or top-dose-only effect, or effect the other way; inactive = flat fitted curve, though single readings scatter. Positions of bridges follow the written chain, without caps; N, C: chain ends. Non-standard residues stand in square brackets, D forms with d. Residues, ends and D or L forms follow the SMILES beside them. ξ: configuration not given here. *: point of attachment. ξDab(CH2SO3H) = NC(CCNCS(=O)(=O)O)C(=O)O; Heptanoyl(6-Me) = CC(C)CCCCC(=O)*; Dab = NCC[CH](N)C(=O)O
% is scaled to controls: 0 for no effect and ±100 for the full control effect; potency is read from the fitted curve at half-maximal effect.

The target of this assay is Menin (Homo sapiens) (UniProt O00255). The assay is described as follows: Confirmation of Inhibitors Targeting the Menin-MLL Interaction in MLL Related Leukemias: Confirmation in an HTRF (commercial TR-FRET) Assay using His-tagged menin and biotin-labeled MLL peptide. As to conditions: His-menin / biotin-MLL peptide binding; series mostly up to 126 µM; activity change, negative = inhibition: at the top concentration. An outline of the steps: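 Compounds were incubated 1 hr at ambient with a preformed His6-menin (200 nM)/biotinylated MLL-w.t. peptide (80 nM) complex in Tris pH 7.5 buffer; anti-His Eu-cryptate (3.5 nM) and SA-XL665 (10 nM) added, TR-FRET read after 1h.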
Sequence of Menin (Homo sapiens) (O00255 whole entry, looked up): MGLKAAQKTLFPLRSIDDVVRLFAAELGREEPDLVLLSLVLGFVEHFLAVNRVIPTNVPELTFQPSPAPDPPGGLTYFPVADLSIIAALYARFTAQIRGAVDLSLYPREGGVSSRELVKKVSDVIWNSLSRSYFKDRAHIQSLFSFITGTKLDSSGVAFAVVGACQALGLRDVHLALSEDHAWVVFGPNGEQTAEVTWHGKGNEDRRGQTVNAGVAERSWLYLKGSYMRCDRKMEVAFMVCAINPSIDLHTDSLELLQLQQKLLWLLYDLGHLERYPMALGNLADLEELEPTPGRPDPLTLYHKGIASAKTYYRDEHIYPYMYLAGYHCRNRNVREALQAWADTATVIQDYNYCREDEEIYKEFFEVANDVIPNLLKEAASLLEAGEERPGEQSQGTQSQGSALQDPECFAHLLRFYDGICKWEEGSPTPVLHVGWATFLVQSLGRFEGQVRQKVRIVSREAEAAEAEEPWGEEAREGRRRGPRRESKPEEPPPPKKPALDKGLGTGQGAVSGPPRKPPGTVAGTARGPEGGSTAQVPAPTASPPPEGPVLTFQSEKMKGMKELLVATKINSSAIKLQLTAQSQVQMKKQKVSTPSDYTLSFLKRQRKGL
Consider `C=C(C)[C@@H]1CC=C(CN2CCN(Cc3ccccc3)CC2)CC1`, for which the “activity change, negative = inhibition” value is 4.46%. Still for that read-out and setting: with `C=C(C)CNC(=S)Nc1cccc2cnccc12` the figure was 6.82%; with `O=c1[nH]nc(Cc2ccc(-c3ccc(Cl)cc3)o2)c2ccccc12`, -18.4%; with `O=C(NCC1CCCO1)c1ccc(OC2CCN(C(=O)C3CC3)CC2)cc1` (centres undefined), 2.92%. Still for that read-out and setting: with `O=C(Cn1c(=O)c2c3c(sc2n(Cc2ccccc2)c1=O)CCCC3)NCCO` the figure was 2.77% [at 383 µM]; with `Cn1c(=O)n(C)c2cc3[nH]cnc3cc21`, 5.86%.

Take `CC1(C)CN=C(N2CCN(c3ncnc4sc5c(c34)CCCC5)CC2)S1`: the Potency was 28.2 µM (active). Regarding `Fc1ccccc1C1c2cccn2CCN1C(=S)Nc1ccc(Br)cc1` (centres undefined), the “activity change, negative = inhibition” value was -15.8%. In the case of `CCn1ncc(C(=O)Nc2cc(C)on2)c1C`, the “activity change, negative = inhibition” value was -3.27%. Still for that read-out and setting: next, `CC(=O)N1CCCc2cc(S(=O)(=O)N3CCCC(C(=O)N4CCN(c5ccccc5)CC4)C3)ccc21` (centres undefined): -9.1%. Still for that read-out and setting: with `CCOc1ccc2c(c1)C(NC(C)=O)C(=O)N2CCN1CCOCC1` (centres undefined) the figure was -12.1%; with `COc1ccc(CN2CCN(C(C)C(=O)N(C)Cc3cccc(F)c3)CC2)cc1OC` (centres undefined), -4.13%. The same measure, in the same setting: with `Cc1nc(C)c(-c2ccc(SCc3ccccc3F)nn2)s1` the figure was 2.1%; with `CCN1C(=O)c2ccccc2S(=O)(=O)c2ccc(C(=O)NCCCN(CC(C)C)CC(C)C)cc21`, 2.24%. Turning to `O=[N+]([O-])CC(c1ccccc1)P(=O)(c1ccccc1)c1ccccc1` (centres undefined), the “activity change, negative = inhibition” value is 0.121%.

In the case of `CC(=O)Nc1ccc(-c2cc(-c3ccc(NC(C)=O)cc3)nc(-c3ccc(NC(C)=O)cc3)n2)cc1`, the Potency was 79.4 µM (active).

In the case of `O=C(NC(=S)Nc1nc(-c2ccc(Br)cc2)cs1)c1cccnc1`, the “activity change, negative = inhibition” value is -24.2%.

Regarding `Cc1ccc(NC(=O)C(C)N2C(=O)c3ccccc3C2=O)c(C)c1` (centres undefined), the “activity change, negative = inhibition” value is 6.35%. With `COc1ccc(OC)c(C(c2c(C)[nH][nH]c2=O)c2c(C)[nH][nH]c2=O)c1`, the “activity change, negative = inhibition” value is -8.58% [at 383 µM]. Still for that read-out and setting: next, `Cc1c(F)cccc1NS(=O)(=O)c1ccc2c(c1)c(C)cc(=O)n2C`: 7.52%. The same measure, in the same setting: next, `O=C(Cn1nc(-c2ccccc2)ccc1=O)N1CCCCC1`: 3.9% [at 383 µM]; `CCC(C)C1NC(=O)C(CCNCS(=O)(=O)O)NC(=O)C(NC(=O)C(CCNCS(=O)(=O)O)NC(=O)C(NC(=O)C(CCNCS(=O)(=O)O)NC(=O)CCCCC(C)C)C(C)O)CCNC(=O)C(C(C)O)NC(=O)C(CCNCS(=O)(=O)O)NC(=O)C(CCNCS(=O)(=O)O)NC(=O)C(C(C)CC)NC1=O` (centres undefined) ({Heptanoyl(6-Me)}-[ξDab(CH2SO3H)]T[ξDab(CH2SO3H)][Dab][ξDab(CH2SO3H)]II[ξDab(CH2SO3H)][ξDab(CH2SO3H)]T; lactam 4-C; configuration not given here): 2.48%. Same read-out and setting: next, `Cc1ccc2nc(-c3ccc(NC(=O)COC(=O)c4ccc(Br)o4)cc3)sc2c1`: -21.7%; `Cc1nn(-c2ccccc2)c2nc(N)c(C(N)=O)cc12`: 11.3%.

`CCN(CC)c1nc(-c2ccc(C(=O)NN)cc2)nc(-c2ccc(C(=O)NN)cc2)n1`: the “activity change, negative = inhibition” value is -7.98% [at 383 µM]. Same read-out and setting: with `CSC[C@@H]1NC(=S)N(c2ccc(C)cc2)C1=O` the figure was -2.46%; with `Cc1ccc(C(=O)Sc2cccccc2=O)cc1`, 17.3% [at 383 µM]; with `O=C(CSc1ccc(Cl)cc1)Nc1ccc(NC(=O)c2ccco2)cc1`, -28.2%. The same measure, in the same setting: with `CCCCn1c(SCC(=O)NCc2ccc(OC)c(C(=O)O)c2)nc2cc(S(N)(=O)=O)ccc21` the figure was -4.84% [at 383 µM]; with `Cc1ccc[n+](-c2nc([O-])sc2/C=N/Nc2ccc([N+](=O)[O-])cc2)c1`, 11.4%; with `O=C(O)CCC(=O)Nc1ccc(SSc2ccc(NC(=O)CCC(=O)O)cc2)cc1`, 7.72% [at 383 µM]. Regarding `COc1ccccc1/C=C/C(=O)NC(=S)Nc1ccc(S(=O)(=O)N(C)c2ccccc2)cc1`, the “activity change, negative = inhibition” value was -19.3%. Turning to `c1ccc2c(c1)NCC1CCCN21` (centres undefined), the “activity change, negative = inhibition” value was -0.883%.

For `Cc1ccc(F)c(C2C3C=CCC(C)C3C(=O)N2Cc2ccccc2)c1` (centres undefined), the “activity change, negative = inhibition” value was -0.648%.
